Conditions in all cases: mRNA level, 48 h; actives raise or lower the signal
Read-out in test [1]: JUN Transcription Factor, JUN (gene 3725)
Description: LTEA_HepaRG_JUN: Life Technologies and Expression Analysis (LTEA) Assay for JUN Transcription Factor using HepaRG (AID 2283513). In short, it runs like this: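 mRNA measured by TaqMan qRT-PCR after 48 h chemical exposure of HepaRG cultures; normalization to three housekeeping genes. Duplicate eight-point half-log curves from 100 uM in 0.5% DMSO; gain or loss fitted against DMSO baseline.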

Read-out in test [2]: Lipase C (LIPC), LIPC (gene 3990)
Description: LTEA_HepaRG_LIPC: Life Technologies and Expression Analysis (LTEA) Assay for Lipase C (LIPC) using HepaRG (AID 2283514). In short, it runs like this: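 In this multiplexed gene-expression screen, human HepaRG cultures received test chemicals for 48 h across eight concentrations with 100 uM highest, in duplicate. Values reflect LIPC mRNA induction or suppression versus DMSO vehicle, from normalized qRT-PCR.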

Read-out in test [3]: MicroRNA 122 (MIR122), gene 406906
Description: LTEA_HepaRG_MIR122: Life Technologies and Expression Analysis (LTEA) Assay for MicroRNA 122 (MIR122) using HepaRG (AID 2283516). Note: the transcript read is the microRNA miR-122. In short, it runs like this: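 Expression measured by microfluidic qRT-PCR with three housekeeping genes for normalisation, after 48 h treatment of HepaRG cultures. Eight concentrations (top 100 uM, half-log steps, 0.5% DMSO vehicle) in duplicate; gain or loss fitted relative to vehicle.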

Read-out in another test: MYC, MYC (gene 4609)
Nature of the test: LTEA_HepaRG_MYC: Life Technologies and Expression Analysis (LTEA) Assay for MYC using HepaRG (AID 2283518). In short, it runs like this:
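Cells are thawed, plated and cultured 48 h, then treated for 48 h with test chemicals (eight half-log concentrations from 100 uM, 0.5% DMSO vehicle). RNA is isolated and MYC expression quantified by qRT-PCR against three housekeeping genes.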

Read-out in test [4]: matrix metalloproteinase-3 (MMP3), MMP3 (gene 4314)
Nature of the test: LTEA_HepaRG_MMP3: Life Technologies and Expression Analysis (LTEA) Assay for matrix metalloproteinase-3 (MMP3) using HepaRG (AID 2283519). In short, it runs like this:
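Human liver HepaRG cultures received chemicals (top concentration 100 uM, 0.5% DMSO) for 48 h in duplicate. MMP3 mRNA induction or loss was then assessed via TaqMan qRT-PCR with housekeeping-gene normalisation.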

Read-out in test [5]: Paternally Expressed 10 (PEG10), PEG10 (gene 23089)
Description: LTEA_HepaRG_PEG10: Life Technologies and Expression Analysis (LTEA) Assay for Paternally Expressed 10 (PEG10) using HepaRG (AID 2283520).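 For AC50: differentiated HepaRG human liver cells in serum-free induction medium with 0.5% DMSO; PEG10 transcript by qRT-PCR normalised to ACTB GAPDH and POLR2A.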 The method in brief: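 PEG10 transcript measured by Fluidigm qRT-PCR, normalized to three housekeeping genes, in HepaRG cells treated 48 h (highest 100 uM, half-log steps, 0.5% DMSO vehicle). Cells plated 48 h before switching to serum-free induction medium.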

Read-out in test [6]: Protein phosphatase 2A (PPP2R4), PTPA (gene 5524)
Nature of the test: LTEA_HepaRG_PPP2R4: Life Technologies and Expression Analysis (LTEA) Assay for Protein phosphatase 2A (PPP2R4) using HepaRG (AID 2283522). The method in brief: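 Expression was quantified by Fluidigm qRT-PCR normalised to three housekeeping genes after 48 h treatment. Human HepaRG cells received an 8-point series from 100 µM downward by half-logs, in duplicate with 0.5% DMSO vehicle and 1 mM phenobarbital as induction control.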

Read-out in test [7]: Phosphatase and tensin (PTEN), PTEN (gene 5728)
Description: LTEA_HepaRG_PTEN: Life Technologies and Expression Analysis (LTEA) Assay for Phosphatase and tensin (PTEN) using HepaRG (AID 2283523). In short, it runs like this:
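Expression of PTEN is quantified in the human liver line HepaRG following two days of dosing (top concentration 100 uM, half-log dilutions, 0.5% DMSO). Values derive from bidirectional curve fitting relative to DMSO controls.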

Read-out in test [8]: solute carrier (SLC22A1), SLC22A1 (gene 6580)
Description: LTEA_HepaRG_SLC22A1: Life Technologies and Expression Analysis (LTEA) Assay for solute carrier (SLC22A1) using HepaRG (AID 2283524). In short, it runs like this: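 Transcript induction or suppression of SLC22A1 in human HepaRG cultures is scored after 48 h chemical treatment, with DMSO (0.5%) as baseline for bidirectional fitting. Concentrations span eight half-log points topping at 100 uM.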

Read-out in test [9]: Pyruvate Dehydrogenase Kinase 4 (PDK4), PDK4 (gene 5166)
Nature of the test: LTEA_HepaRG_PDK4: Life Technologies and Expression Analysis (LTEA) Assay for Pyruvate Dehydrogenase Kinase 4 (PDK4) using HepaRG (AID 2283525). The method in brief: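 Eight-point, half-log concentration series (max 100 uM, 0.5% DMSO) applied to differentiated HepaRG cells for 48 h in duplicate. Endpoint: PDK4 mRNA induction or repression by qRT-PCR against DMSO baseline.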

Read-out in test [10]: NAD(P)H dehydrogenase [quinone] 1 (NQO1), NQO1 (gene 1728)
Nature of the test: LTEA_HepaRG_NQO1: Life Technologies and Expression Analysis (LTEA) Assay for NAD(P)H dehydrogenase [quinone] 1 (NQO1) using HepaRG (AID 2283526). In short, it runs like this:
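NQO1 transcript induction or loss measured by TaqMan qRT-PCR, referenced to three housekeeping genes and fitted bidirectionally against 0.5% DMSO. HepaRG cultures exposed 48 h, duplicate, eight-point half-log series, top 100 uM.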

Read-out in test [11]: Nuclear factor erythroid 2-related factor 2 (Homo sapiens) (UniProt Q16236)
Description: LTEA_HepaRG_NFE2L2: Life Technologies and Expression Analysis (LTEA) Assay for Nuclear factor erythroid 2-related factor 2 (NFE2L2) Transcription Factor using HepaRG (AID 2283527). In short, it runs like this: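 Human liver HepaRG line treated in duplicate for 48 h with an eight-point series topping at 100 uM. Gene expression of NFE2L2 by qRT-PCR, bidirectionally fitted against the vehicle control.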

Read-out in test [12]: succinate dehydrogenase complex iron sulfur subunit B (SDHB), SDHB (gene 6390)
Description: LTEA_HepaRG_SDHB: Life Technologies and Expression Analysis (LTEA) Assay for succinate dehydrogenase complex iron sulfur subunit B (SDHB) using HepaRG (AID 2283528). The method in brief: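 SDHB transcript level read by TaqMan qRT-PCR, housekeeping-normalised (ACTB, GAPDH, POLR2A), after 48 h chemical treatment of plated HepaRG cells; eight concentrations top 100 uM, half-log steps, 0.5% DMSO, duplicates; fitted both directions against DMSO.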

Read-out in test [13]: Signal transducer and activator of transcription 3 (Homo sapiens) (UniProt P40763)
Nature of the test: LTEA_HepaRG_STAT3: Life Technologies and Expression Analysis (LTEA) Assay for Signal transducer and activator of transcription (STAT3) using HepaRG (AID 2283529). In short, it runs like this: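 In this transcriptional endpoint, HepaRG cultures receive test chemicals at up to 100 uM for 48 h, tested in duplicate. STAT3 mRNA is normalized to ACTB, GAPDH and POLR2A.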

Read-out in test [14]: solute carrier (SLCO1B1), SLCO1B1 (gene 10599)
Nature of the test: LTEA_HepaRG_SLCO1B1: Life Technologies and Expression Analysis (LTEA) Assay for solute carrier (SLCO1B1) using HepaRG (AID 2283530). In short, it runs like this:
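Gain or loss of SLCO1B1 mRNA is fitted against the 0.5% DMSO vehicle in human HepaRG liver cells treated 48 h at up to 100 uM in half-log steps. Expression comes from qRT-PCR normalized to endogenous controls.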

Read-out in test [15]: sulfotransferase 2A1 (SULT2A1), SULT2A1 (gene 6822)
Description: LTEA_HepaRG_SULT2A1: Life Technologies and Expression Analysis (LTEA) Assay for sulfotransferase 2A1 (SULT2A1) using HepaRG (AID 2283531). The method in brief:
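Cells were plated and cultured 48 h, switched to serum-free induction medium, then dosed in duplicate for 48 h (8 concentrations, max 100 uM). RNA was isolated and SULT2A1 expression measured by qRT-PCR; gain or loss of signal fitted relative to DMSO.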

Read-out in test [16]: Transforming Growth Factor (TGFA), TGFA (gene 7039)
Description: LTEA_HepaRG_TGFA: Life Technologies and Expression Analysis (LTEA) Assay for Transforming Growth Factor (TGFA) using HepaRG (AID 2283532). The method in brief:
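Gene expression of TGFA was quantified by qRT-PCR after human HepaRG cells were treated for 48 h with test chemicals (eight concentrations, highest 100 uM, 0.5% DMSO). Activity in either direction was fitted relative to DMSO.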

Read-out in test [17]: Nuclear factor NF-kappa-B p105 subunit (Homo sapiens) (UniProt P19838)
Nature of the test: LTEA_HepaRG_NFKB1: Life Technologies and Expression Analysis (LTEA) Assay for Nuclear Factor Kappa B Subunit 1 (NFKB1) using HepaRG (AID 2283521).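 Note: differentiated human HepaRG liver cells in serum-free induction medium.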 The method in brief:
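NFKB1 transcript was measured by TaqMan qRT-PCR on Fluidigm arrays, normalised to three housekeeping genes and fitted in both directions against 0.5% DMSO. HepaRG cells were dosed in duplicate for 48 h in serum-free induction medium, eight half-log steps from 100 uM.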

Read-out in test [18]: matrix metalloproteinase-10 (MMP10), MMP10 (gene 4319)
Description: LTEA_HepaRG_MMP10: Life Technologies and Expression Analysis (LTEA) Assay for matrix metalloproteinase-10 (MMP10) using HepaRG (AID 2283517). The method in brief: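 In differentiated HepaRG cultures kept in 0.5% DMSO, test chemicals act for 48 h over an eight-point range with a top dose of 100 uM. Expression is then quantified by TaqMan RT-PCR against ACTB, GAPDH and POLR2A.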

Activity calls are given as the source filed them. Rule for the calls: active = hit-call score of the fitted dose curve at least 0.9, where 1 is the maximum; inactive = score below 0.9.

Signal transducer and activator of transcription 3 (Homo sapiens), sequence (P40763 whole entry, looked up): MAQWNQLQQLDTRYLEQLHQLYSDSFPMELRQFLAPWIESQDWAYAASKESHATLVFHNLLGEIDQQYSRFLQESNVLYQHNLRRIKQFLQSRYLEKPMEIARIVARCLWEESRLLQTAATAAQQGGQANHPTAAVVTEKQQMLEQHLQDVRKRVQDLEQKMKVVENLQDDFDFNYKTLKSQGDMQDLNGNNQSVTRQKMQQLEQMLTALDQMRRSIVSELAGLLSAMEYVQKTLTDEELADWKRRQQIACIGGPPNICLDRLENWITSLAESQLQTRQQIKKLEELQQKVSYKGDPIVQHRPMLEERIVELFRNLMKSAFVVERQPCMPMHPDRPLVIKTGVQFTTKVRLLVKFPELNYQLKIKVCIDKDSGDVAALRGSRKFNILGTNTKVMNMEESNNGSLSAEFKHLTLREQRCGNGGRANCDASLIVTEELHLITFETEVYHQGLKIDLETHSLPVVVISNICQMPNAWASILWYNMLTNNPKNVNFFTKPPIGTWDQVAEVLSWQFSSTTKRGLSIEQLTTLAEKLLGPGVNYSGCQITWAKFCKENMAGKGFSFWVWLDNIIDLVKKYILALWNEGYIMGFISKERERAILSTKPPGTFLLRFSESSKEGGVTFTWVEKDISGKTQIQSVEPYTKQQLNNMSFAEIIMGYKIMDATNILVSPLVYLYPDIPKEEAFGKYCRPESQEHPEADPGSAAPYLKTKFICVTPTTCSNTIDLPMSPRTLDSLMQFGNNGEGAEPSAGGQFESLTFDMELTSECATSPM
Nuclear factor erythroid 2-related factor 2 (Homo sapiens), sequence (Q16236 whole entry, looked up): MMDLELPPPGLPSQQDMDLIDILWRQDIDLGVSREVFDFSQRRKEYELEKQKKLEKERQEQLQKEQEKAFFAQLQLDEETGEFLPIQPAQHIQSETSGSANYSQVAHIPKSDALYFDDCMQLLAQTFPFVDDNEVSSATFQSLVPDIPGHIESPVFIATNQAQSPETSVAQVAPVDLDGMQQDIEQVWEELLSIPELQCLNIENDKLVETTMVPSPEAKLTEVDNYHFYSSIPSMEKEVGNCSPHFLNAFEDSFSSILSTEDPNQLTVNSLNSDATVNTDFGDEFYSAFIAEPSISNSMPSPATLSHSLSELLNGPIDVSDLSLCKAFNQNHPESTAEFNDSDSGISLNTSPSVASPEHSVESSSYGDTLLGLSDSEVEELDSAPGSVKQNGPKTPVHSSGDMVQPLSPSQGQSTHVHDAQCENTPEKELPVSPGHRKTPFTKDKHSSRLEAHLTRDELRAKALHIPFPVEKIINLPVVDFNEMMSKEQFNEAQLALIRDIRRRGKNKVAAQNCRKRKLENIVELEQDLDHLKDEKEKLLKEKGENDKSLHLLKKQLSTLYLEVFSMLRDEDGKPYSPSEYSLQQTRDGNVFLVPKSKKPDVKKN
Nuclear factor NF-kappa-B p105 subunit (Homo sapiens), sequence (P19838 whole entry, looked up): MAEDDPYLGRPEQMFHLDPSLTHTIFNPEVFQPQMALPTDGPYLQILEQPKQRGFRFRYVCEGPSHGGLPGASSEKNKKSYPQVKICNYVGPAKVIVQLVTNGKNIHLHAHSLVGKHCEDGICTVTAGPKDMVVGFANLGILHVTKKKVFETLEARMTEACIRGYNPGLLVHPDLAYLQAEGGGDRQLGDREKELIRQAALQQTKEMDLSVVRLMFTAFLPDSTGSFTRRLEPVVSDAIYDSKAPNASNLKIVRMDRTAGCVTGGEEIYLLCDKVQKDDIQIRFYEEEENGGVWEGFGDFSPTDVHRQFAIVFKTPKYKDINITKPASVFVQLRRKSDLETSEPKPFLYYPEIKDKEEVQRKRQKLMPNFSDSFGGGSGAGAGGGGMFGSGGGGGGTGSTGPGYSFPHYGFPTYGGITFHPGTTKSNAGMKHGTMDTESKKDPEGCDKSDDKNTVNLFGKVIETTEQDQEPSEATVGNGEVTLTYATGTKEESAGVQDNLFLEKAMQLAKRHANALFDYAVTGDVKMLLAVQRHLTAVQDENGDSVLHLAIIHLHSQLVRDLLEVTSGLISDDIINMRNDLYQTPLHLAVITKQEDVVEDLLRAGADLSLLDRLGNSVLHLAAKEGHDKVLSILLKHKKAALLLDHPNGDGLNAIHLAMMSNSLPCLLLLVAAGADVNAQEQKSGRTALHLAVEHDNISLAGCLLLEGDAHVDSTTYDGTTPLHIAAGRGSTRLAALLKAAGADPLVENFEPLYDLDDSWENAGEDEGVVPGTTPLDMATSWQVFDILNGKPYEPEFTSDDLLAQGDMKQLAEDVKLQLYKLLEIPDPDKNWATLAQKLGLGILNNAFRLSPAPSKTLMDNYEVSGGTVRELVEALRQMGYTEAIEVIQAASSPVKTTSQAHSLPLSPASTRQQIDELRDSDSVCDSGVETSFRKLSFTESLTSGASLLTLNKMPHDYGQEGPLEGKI

`C[N+](C)(C)CC1CO1` (stereo not drawn): the outcome is “inactive” in test [1]; “inactive” in test [2]; “inactive” in [3]; “inactive” in the test with MYC, MYC (gene 4609); “inactive” in test [4]; “inactive” in [5]. The call in [6], in [7], in test [8], in test [9], in test [10] and in [11] was inactive. The compound was classed as inactive in [12], in test [13], in test [14], in [15] and in test [16].
Consider `[O-][Cl+]O`, for which the outcome in [1] is “inactive”; in test [2], “inactive”; in [3], “inactive”; in the test with MYC, MYC (gene 4609), “inactive”; in [4], “inactive”; in test [5], “inactive”. The compound was called inactive in [17], in test [6], in test [7], in [8], in test [9] and in [10]. Besides, the compound was called inactive in [11], in test [12], in test [13], in [14], in test [15] and in test [16].
As to `CCC12COCN1COC2`, the outcome in test [1] is “inactive”; in test [2], “inactive”; in test [3] it was “inactive”; in the test with MYC, MYC (gene 4609) it was “inactive”; in test [4], “inactive”; in test [5], “inactive”. The outcome in test [17], in test [6], in test [8], in test [9], in [10] and in [11] was inactive. Moreover, the compound was called inactive in test [12], in [13], in test [15] and in test [16].
As to `CC(C)(C)OOC(C)(C)CCC(C)(C)OOC(C)(C)C`, the outcome was “inactive” in test [1]; “inactive” in test [2]; “inactive” in test [3]; “inactive” in [18]; “inactive” with MYC, MYC (gene 4609); “inactive” in test [4]. Further, the call in [5], in test [6], in test [7], in test [8], in test [9] and in test [10] was inactive. The compound was called inactive in test [12], in [13], in test [14], in test [15] and in test [16].
By AC50 is commonly meant the concentration at which the activity in the assay is half-maximal. With `CCNS(=O)(=O)C(F)(F)C(F)(F)C(F)(F)C(F)(F)C(F)(F)C(F)(F)C(F)(F)C(F)(F)F`, the outcome in test [1] is “inactive”; in test [2], “inactive”; with MYC, MYC (gene 4609), “inactive”; in test [4], “inactive”; in test [6], “inactive”; in test [10], “inactive”. In addition, the compound was classed as inactive in test [11], in test [12], in test [13], in [15] and in test [16]. Besides, the AC50 in test [3] was 48.2 µM (active); in test [5] it was 15.5 µM (active); in test [9], 30.4 µM (active); in test [14], 48.2 µM (active).

Values taken from PubChem BioAssay (EPA / NIEHS).
